# Bioassay records as filed in PubChem BioAssay.
# gsp antag: antagonizes gsp, the McCune-Albright syndrome mutation | gsp-mutant cells, cAMP HTRF, 30 min | Potency, µM (doses to about 76.9 µM), inactives show top-dose activity change, negative = inhibition, usual class: inhibitors | 340,000 tested, 0.4% active; calls by dose curve; cell line not stated here;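 note: intracellular cAMP measured with PDE inhibitor Ro 20-1724 present during compound exposure; potency is the fitted concentration of half-maximal effect; % is set by controls: 0 for no effect and ±100 for the full control effect; nearly all actives have a fitted effect of over 65% in size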
#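 Measurement of cellular cAMP by homogeneous time-resolved fluorescence following a 30 min compound exposure at 37C. The PDE inhibitor […] was present throughout; the assay buffer was DPBS with 0.05% BSA and 0.005% Tween 20.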
# RXFP1 antag: antagonists of human relaxin receptor RXFP1; 350,000 tested, 0.59% active; AID 1259400; HEK293-RXFP1, relaxin-stimulated cAMP HTRF, 30 min; stronger effect = lower value; activity change, negative = inhibition, % at 57.5 µM;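 active = activity change of -60% or lower, but not beyond a set lower limit; inconclusive = change between -60% and -40%, or beyond the set limit; inactive = change above -40%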; note: % is set by controls: 0 for no effect and ±100 for the full control effect
# Target sequence (Q9HBX9 whole entry, looked up): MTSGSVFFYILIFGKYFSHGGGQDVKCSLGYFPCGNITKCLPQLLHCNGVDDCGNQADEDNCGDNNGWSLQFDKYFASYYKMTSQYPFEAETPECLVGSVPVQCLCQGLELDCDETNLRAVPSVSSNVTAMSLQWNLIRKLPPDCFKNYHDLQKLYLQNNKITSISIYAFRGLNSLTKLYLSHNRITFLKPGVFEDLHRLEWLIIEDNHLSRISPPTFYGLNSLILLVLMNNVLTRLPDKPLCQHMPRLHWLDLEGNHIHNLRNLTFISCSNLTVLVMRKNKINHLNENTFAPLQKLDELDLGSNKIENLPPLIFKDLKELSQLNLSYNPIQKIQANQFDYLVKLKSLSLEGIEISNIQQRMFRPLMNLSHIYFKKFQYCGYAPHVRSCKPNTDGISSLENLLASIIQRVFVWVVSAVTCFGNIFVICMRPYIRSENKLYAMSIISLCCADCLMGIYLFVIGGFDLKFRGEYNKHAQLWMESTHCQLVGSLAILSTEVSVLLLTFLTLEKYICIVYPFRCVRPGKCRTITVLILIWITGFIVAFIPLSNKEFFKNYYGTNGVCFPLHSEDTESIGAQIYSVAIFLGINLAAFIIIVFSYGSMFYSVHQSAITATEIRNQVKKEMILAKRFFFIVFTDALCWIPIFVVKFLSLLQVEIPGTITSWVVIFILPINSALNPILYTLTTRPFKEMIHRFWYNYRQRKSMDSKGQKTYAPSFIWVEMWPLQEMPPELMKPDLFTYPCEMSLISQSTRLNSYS
# gsp agonist: activates gsp, the McCune-Albright syndrome mutation; gsp mutant cells, cAMP HTRF, 30 min; Potency, µM (series often up to 76.9 µM), for the others: at the highest dose activation (cAMP increase), actives largely listed as activators; 340,000 tested, 0.13% active; AID 624287; active = well fitted activation curve with a large enough effect; inconclusive = small, poorly fitted or top-dose-only effect, or another doubt; inactive = no such curve, though single readings can be large or run the other way; cell line not stated here;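 note: phosphodiesterase inhibitor Ro 20-1724 added with compounds to block cAMP breakdown; potency is the fitted concentration of half-maximal effect; nearly all actives have a fitted effect of over 60% in size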
#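 Cells in DMEM/10% FBS with G418 were pretreated with compounds in DMSO plus […] (300 uM stock) for 30 min at 37C. cAMP was measured by HTRF (cAMP-d2 plus anti-cAMP antibody-K) after 30 min at room temperature.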
# pAkt inh: Akt phosphorylation inhibition | AID 651550 | Neuro2A IGF-stimulated pAkt S473 HTRF, 20 min; stronger effect = lower value | activity change, % for hits at 50 µM | 360,000 tested, 0.32% active; in the data active = activity change below about -80%; inconclusive = mostly about -51% to -80%; note: % is set by controls: 0 for no effect and ±100 for the full control effect
#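 Neuro2A cells in DMEM with 0.5% FBS, overnight at 37 deg C, given compound at single 50 µM final, then IGF (6 nM final) for 20 min at 37 deg C. Lysed; phospho-Akt Ser473 by HTRF after 24 h, 665/615 ratio.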
# RXFP1 ag: activates the human relaxin receptor RXFP1; Q9HBX9; HEK293T-RXFP1 cAMP TR-FRET, 30 min; response scale: percent of porcine relaxin response, buffer zero; Potency, µM (titrated, usually from 57.5 µM), for the others: top-dose activation, actives largely listed as activators; 370,000 tested, 0.3% active; active = well fitted activation curve with a large enough effect; inconclusive = small, poorly fitted or top-dose-only effect; note: potency is the fitted concentration of half-maximal effect; % is set by controls: 0 for no effect and ±100 for the full control effect; nearly all actives have a fitted effect of over 60% in size
#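 Agonist response is measured as cAMP accumulation in an RXFP1-transfected HEK293T line under PDE4 inhibition. Values are scaled between buffer-only and 29 nM porcine relaxin, and EC50s come from standard Hill equation fits.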
# Starred values were filed as active, the others as inactive; i = inactive; u = inconclusive; x = no result given; [ ] = remark or other dose. An excerpt weighted towards active compounds, which were near 1.2% of everything screened.
SMILES,gsp antag,RXFP1 antag,gsp agonist,pAkt inh,RXFP1 ag
CCCn1c(=O)c2sccc2n2c(CCCC(=O)NCc3cccnc3)nnc12,21.6%,-3.3,u,i,22.3%
O=C(c1cc(COc2cccc3cnccc23)on1)N1CCCC(CCCO)C1 (configuration not stated),35.5µM*,-13.7,10.9%,i,0.2%
COc1ccc(C(=O)n2nc(-c3ccco3)nc2NCc2cccs2)cc1OC,x,-9.7,x,x,-0.3%
O=S1(=O)CCC(NS(=O)(=O)/C=C/c2ccccc2)C1 (configuration not stated),-0.8%,-8.3,-34.2%,-113.7%*,0.9%
CC(C)CCNC(=O)c1ccc(Cn2c(=S)[nH]c3ccccc3c2=O)cc1,0.4%,-73.0*,-37.9%,i,5.7%
C[C@H](CO)N1C[C@H](C)[C@@H](CN(C)S(=O)(=O)c2cccc(F)c2)Oc2ncc(Br)cc2C1=O,x,7.6,31.6µM*,i,x
Cn1c(=O)n(C/C=C/c2ccccc2)c(=O)c2c1nc1n2CCN1c1ccc(F)cc1,x,-10.6,x,x,1.2%
CCOC(=O)C1CCCN(C(=O)c2ccc3c(c2)N(C)C(=O)/C(=C/c2ccccc2Cl)S3)C1 (configuration not stated),11.2µM*,-10.1,-18.9%,i,-0.1%
CC(C)OC(=O)CSc1nnc(CNc2nc(-c3ccccc3)cs2)n1C,-2.6%[15.4 µM],-6.7,-3.5%,-103.2%*,0.6%
Cc1ccccc1CNC(=O)C(=O)NCC(c1ccco1)S(=O)(=O)c1ccc(F)cc1 (configuration not stated),x,5.9,x,x,0.4%
O=C(COC(=O)C1COc2ccccc2O1)NC(=O)NC1CCCC1 (configuration not stated),-9.4%,-6.5,-37.8%,-97.6%*,-1.1%
Cc1ccc(C)n1-c1ccc(C(=O)NCc2ccncc2)cc1,7.0%,4.0,-4.0%,i,0.5%
COCCn1c(=N)c(C(=O)NCCc2ccc(OC)cc2)cc2c(=O)n3cccc(C)c3nc21,12.3%,-13.1,1.1%,-106.7%*,1.0%
COC(=O)c1ccc(Cl)cc1NC(=O)N1CC=C(c2c[nH]c3ccccc23)CC1,x,-14.2,x,x,-1.4%
Cc1cccc(CNC(=O)c2oc3c(c2C)-c2nn(Cc4cccc(Cl)c4)cc2CC3)c1,x,u,x,x,13.4%
Cc1ccc(CNC(=O)c2ccc3c(c2)NC(=O)C(N2CCOCC2)S3)cc1 (configuration not stated),-7.4%,-61.7*,10.9%[15.4 µM],i,0.5%
O=C(COc1ccc(Cl)cc1)NCC(c1ccco1)S(=O)(=O)c1ccc(Cl)cc1 (configuration not stated),x,-37.6,x,x,3.5%
Cc1cc(C)nc(SCC(=O)NC2CCCCC2C)n1 (configuration not stated),-0.6%,-60.6*,0.9%[15.4 µM],i,0.2%
Cc1ccccc1NC(=O)CSc1nc(N)c(C#N)c(-c2cccs2)c1C#N,-0.7%,3.4,20.2%,-101.1%*,u
O=C(O)c1ccnc2c(O)cccc12,x,x,x,x,0.3%
Cc1cccc(N2CCN(C(=O)Cn3ncc4c3-c3cc(C)ccc3OC4)CC2C)c1 (configuration not stated),x,x,x,x,-0.1%
CCOC(=O)c1c(NC(=S)Nc2ccc(Cl)cc2)sc(C)c1C,-9.6%,-0.6,-6.6%,i,1.9%
Cc1ccccc1N1CCN(Cc2ccc(Br)o2)CC1,4.0%,-65.1*,10.3%[15.4 µM],i,0.9%
Cc1ccc(S(=O)(=O)C(CNC(=O)COc2ccccc2)c2ccco2)cc1 (configuration not stated),x,-10.1,x,x,-1.4%
COc1cc2c(cc1OC)CN(C(=O)[C@H](C)N[C@@H](CCc1ccccc1)C(=O)O)[C@H](C(=O)O)C2,x,23.2,x,x,x
COc1ccccc1N1CCN(C(=O)c2cc3n(n2)C(C(F)(F)F)CC(c2ccco2)N3)CC1 (configuration not stated),2.7%,-3.1,-0.1%,-106.7%*,-1.0%
CC1=CC(=O)C=C(C)C1=NOS(=O)(=O)c1ccccc1,u,-84.2*,-26.1%,i,-1.0%
COc1ccc(CCNC(=O)c2ccc(CS(=O)(=O)c3ccc(C)cc3)o2)cc1OC,-19.7%,-26.4,u,i,4.5%
CCOc1cc(CNCCO)cc(Br)c1OCc1ccc(Cl)cc1,22.3%,-10.4,u,i,1.7%
Cc1cccc(-n2c(SCC(=O)N3CCCC3)nc3n[nH]c(C)c3c2=N)c1,30.4%,34.7,u,-103.7%*,u
